TDP1 block: qHTS Assay for Inhibitors of Tyrosyl-DNA Phosphodiesterase (TDP1); Potency, µM (doses to about 130 µM), without a hit: top-dose activity change, negative = inhibition, hits mostly inhibitors; AID 485290, 2010; Tyrosyl-DNA phosphodiesterase 1 (Homo sapiens), Q9NUW8; 350,000 compounds, 0.28% hits; recombinant TDP1, AlphaScreen DNA substrate cleavage; note: nearly all actives have a fitted effect of over 40% in size
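AlphaScreen read-out: signal falls as enzyme removes the 3' tyrosine-FITC from a 5'-biotinylated DNA oligo (15 nM, 5 min, RT). Enzyme was E. coli-made recombinant Tdp1 at 1 nM, exposed to compound for 15 min beforehand; beads 10 ug/ml, 10 min.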
DT40 TDP1 CPT: qHTS for Inhibitors of human tyrosyl-DNA phosphodiesterase 1 (TDP1): qHTS in cells in presence of CPT | chicken DT40 Tdp1-/-;hTDP1 cells + 20 nM CPT, ATP luminescence, 48 h | Potency, µM (series often up to 46.2 µM), for inactives: at the top dose activity change, negative = growth inhibition, usual class: inhibitors | 420,000 compounds, 12% hits; note: nearly all actives have a fitted effect of over 55% in size
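Chicken DT40 Tdp1-/- cells stably complemented with human TDP1 were seeded at 400 cells/well in medium containing 20 nM camptothecin, exposed to pin-transferred compounds, and grown at 37 °C for at least 48 hr. Viability was read as ATP luminescence.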
KAT2A inh: qHTS Assay for Inhibitors of GCN5L2. Histone acetyltransferase KAT2A (Homo sapiens), Q92830. GCN5L2 HAT assay, ThioGlo1 CoA-SH fluorescence. Potency, µM (highest dose often 58.9 µM), inactives show at the highest dose activity change, negative = inhibition, hits mostly inhibitors. 390,000 compounds, 0.21% hits. AID 504327, 2011
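Enzyme at 20nM final was mixed with library compounds for 15 min at room temperature. Peptide H3(1-25) at 75uM, acetyl-CoA at 70uM and ThioGlo1 at 50uM were then added. Plates were read immediately and after 20 min (Ex340nm/Em540nm).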
TDP1 cell noCPT: qHTS for Inhibitors of human tyrosyl-DNA phosphodiesterase 1 (TDP1): qHTS in cells in absence of CPT; AID 686978, 2013; Potency, µM (highest dose often 46.2 µM), for the others: at the top dose activity change, negative = growth inhibition, usual class: inhibitors; DT40 Tdp1-/- hTDP1 cells, no CPT, ATP luminescence, 48 h; 420,000 compounds, 15% hits; note: nearly all actives have a fitted effect of over 55% in size
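Stably hTDP1-transfected Tdp1-null chicken DT40 cells were treated with library compounds minus camptothecin and grown for at least 48 hr at 37 °C, after which cellular ATP was quantified by luminescence.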
PLK1 PBD block: qHTS for Inhibitors of PLK1-PDB (polo-like kinase 1 - polo-box domain): Primary Screen; 360,000 compounds, 2.8% hits; Plk1 PBD binding of FITC phosphopeptide, fluorescence polarization; Potency, µM, for the others: max response, negative = inhibition, actives largely listed as inhibitors; AID 720504, 2013; Serine/threonine-protein kinase PLK1 (Homo sapiens), P53350; note: series mostly up to about 57 µM; nearly all actives have a fitted effect of over 65% in size
Target sequence (P53350 whole entry, looked up, the tested form may be a part): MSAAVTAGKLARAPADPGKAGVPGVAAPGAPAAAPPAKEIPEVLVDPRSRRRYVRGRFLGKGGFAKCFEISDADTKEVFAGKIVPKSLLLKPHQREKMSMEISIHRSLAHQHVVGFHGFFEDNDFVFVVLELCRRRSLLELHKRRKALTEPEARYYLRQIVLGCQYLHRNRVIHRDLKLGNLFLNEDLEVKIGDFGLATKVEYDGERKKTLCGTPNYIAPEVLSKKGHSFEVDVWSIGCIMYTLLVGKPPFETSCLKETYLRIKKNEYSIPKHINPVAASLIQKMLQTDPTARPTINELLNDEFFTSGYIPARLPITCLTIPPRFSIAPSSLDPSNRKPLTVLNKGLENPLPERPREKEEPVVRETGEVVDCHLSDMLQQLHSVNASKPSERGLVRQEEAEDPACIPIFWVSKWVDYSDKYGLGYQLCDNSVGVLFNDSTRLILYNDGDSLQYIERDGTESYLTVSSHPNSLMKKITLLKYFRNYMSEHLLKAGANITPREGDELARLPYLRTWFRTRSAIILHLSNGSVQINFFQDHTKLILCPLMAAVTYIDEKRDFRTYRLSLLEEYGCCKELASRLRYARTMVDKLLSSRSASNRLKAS
VDR inh: Inhibitors of the vitamin D receptor (VDR): qHTS | Vitamin D3 receptor (Homo sapiens), P11473 | VDR-SRC2-3 peptide fluorescence polarization, 2 h | Potency, µM, inactives show max response, negative = inhibition, most hits filed as inhibitors | 400,000 compounds, 0.93% hits
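Compounds are added to VDR with labelled SRC2-3 coactivator peptide and held 2 h at room temperature. Inhibition of the VDR–peptide interaction is then read as a change in fluorescence polarization.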
An asterisk follows results filed as active; [ ] = remark or other dose. Hits are enriched below; roughly 18% of the tested compounds scored in any of these assays. Calls come from the whole dose curve; as a rule, active = well fitted curve in the direction sought with a large enough effect; inconclusive = small, poorly fitted or top-dose-only effect, or another doubt; inactive = no such curve, though single readings can be large; an effect the other way counts as inactive or inconclusive. % is set by controls: 0 for no effect and ±100 for the full control effect; potency is the fitted concentration of half-maximal effect.

`O=C(CCCN1C(=O)/C(=C\c2ccccc2)SC1=S)Nc1ccc(O)cc1` gave TDP1 block 3.6%, DT40 TDP1 CPT inconclusive, KAT2A inh 0.5%, TDP1 cell noCPT 14.6µM*, PLK1 PBD block -12.0% and VDR inh 13.7%.
Oc1ccc(C[C@H]2CNC(=S)N2C[C@H]2CCCN2C[C@H](Cc2ccccc2)N2C[C@H](Cc3ccc(O)cc3)N(CCc3ccccc3)C2=S)cc1 was read as DT40 TDP1 CPT 7.31µM*, TDP1 cell noCPT 4.11µM* and PLK1 PBD block -0.7%.
For COCCNc1nc(NCc2cccs2)nc2ccsc12 the results were DT40 TDP1 CPT inconclusive, TDP1 cell noCPT 25.9µM* and PLK1 PBD block -1.7%.
CC(C)N1C/C(=C/c2cccnc2)C(=O)/C(=C/c2cccnc2)C1 was read as TDP1 block 0.0%, DT40 TDP1 CPT 1.64µM*, KAT2A inh -4.7%, TDP1 cell noCPT 1.64µM*, PLK1 PBD block -9.7% and VDR inh inconclusive.
Screening O=C(NCC(O)c1ccc2ccccc2c1)c1c(F)cccc1F (stereo unspecified) returned DT40 TDP1 CPT -11.0%, KAT2A inh -16.4%, TDP1 cell noCPT -2.9%, PLK1 PBD block 4.1% and VDR inh -1.8%.
Cc1cc(NC(=O)CN2C(=O)N(C)C3(CCCCC3)C2=O)ccc1Br was read as TDP1 block 0.1%, DT40 TDP1 CPT -29.9%, KAT2A inh -3.8%, TDP1 cell noCPT 7.0%, PLK1 PBD block -5.2% and VDR inh 15.8%.
For CC[C@H](C)[C@H](NC(=O)[C@H](Cc1cnc[nH]1)NC(=O)[C@@H](NC(=O)[C@H](CCCNC(=N)N)NC(=O)[C@H](CCCCN)NC(=O)[C@H](CCCNC(=N)N)NC(=O)[C@H](CCCCN)NC(=O)[C@@H](N)CC(N)=O)[C@@H](C)CC)C(=O)NCC(=O)N1CCC[C@H]1C(=O)NCC(=O)N[C@@H](CCCNC(=N)N)C(=O)N[C@@H](C)C(=O)N[C@@H](Cc1ccccc1)C(=O)N[C@@H](Cc1ccc(O)cc1)C(=O)N[C@H](C(=O)N[C@H](C(=O)N[C@@H](CCCCN)C(=O)N[C@@H](CC(N)=O)C(=O)N[C@H](C(=O)N[C@H](C(=O)NCC(=O)N[C@H](C(=O)N[C@H](C(=O)N[C@@H](CS)C(=O)O)[C@@H](C)CC)[C@@H](C)O)[C@@H](C)CC)[C@@H](C)CC)[C@@H](C)O)[C@@H](C)O the results were TDP1 block 20.0%, KAT2A inh 2.5% and VDR inh 14.0%.
`CC1=NN(C(N)=S)C(=O)C1N=Nc1cccc2ccccc12` (stereo unspecified) gave TDP1 block 10.1% and KAT2A inh -7.4%.
`Cc1cc(C)nc(NN=C(c2ccccc2)c2ccccc2)n1` gave TDP1 block 3.2%, DT40 TDP1 CPT 16.4µM*, KAT2A inh -0.3%, TDP1 cell noCPT 10.3µM*, PLK1 PBD block 2.8% and VDR inh 0.4%.
`Cc1ccc(S(=O)(=O)N2[C@H](CC(=O)Oc3ccccc3)OC[C@@H]2C(C)C)cc1` gave DT40 TDP1 CPT 13µM*, TDP1 cell noCPT 13µM* and PLK1 PBD block 4.6%.
For CCc1nc2ccc(C(=O)Nc3cc(-c4ccccc4)ccc3OC)cn2c1N(C)Cc1ccc(OC)cc1 the results were DT40 TDP1 CPT 7.31µM*, TDP1 cell noCPT 8.2µM* and PLK1 PBD block 0.0%.
`COc1ccc(NC(=O)CSc2nnc3n2CCCCC3)cc1` gave TDP1 block 4.8%, DT40 TDP1 CPT -0.3%, KAT2A inh -6.0%, TDP1 cell noCPT -2.6%, PLK1 PBD block -2.3% and VDR inh -1.5%.
Screening COC(=O)CCN(Cc1ccco1)S(=O)(=O)c1ccc(F)cc1Br returned TDP1 block 7.9% and VDR inh -14.9%.
For O=C(CCc1cccnc1)NCC1Cc2cccc(-c3ncccn3)c2O1 (stereo unspecified) the results were DT40 TDP1 CPT 2.6%[9.04 µM] and TDP1 cell noCPT 11.4%.
Cc1[nH]c2ccccc2c1/C=N/Nc1nc(Nc2ccc(F)cc2)nc(N2CCOCC2)n1 was read as TDP1 block 5.6%, DT40 TDP1 CPT -21.2%, KAT2A inh -10.6%, TDP1 cell noCPT -23.7%, PLK1 PBD block inconclusive and VDR inh 1.5%.
COc1ccc2c(c1)c1c(c(=O)n(-c3ccc(OC)c(OC)c3)c(=O)n1Cc1ccccc1F)n2C was read as TDP1 block 0.0%, DT40 TDP1 CPT -15.1%, KAT2A inh -2.4%, TDP1 cell noCPT -17.0% and VDR inh 14.1%.
C[C@@H](C(=O)Nc1ccc2ccccc2c1)[C@H]1C[C@]1(C)[C@H](NS(=O)(=O)c1ccccc1)c1ccccc1 was read as TDP1 block 3.9%, DT40 TDP1 CPT inconclusive, KAT2A inh -10.5%, TDP1 cell noCPT 20.6µM*, PLK1 PBD block 1.4% and VDR inh -3.5%.
Screening Cc1ccc(S(=O)(=O)N2CCN(c3nc(C(C)C)c4c(c3C#N)CC(C)(C)OC4)CC2)cc1 returned TDP1 block -0.7%, DT40 TDP1 CPT 15.8µM*, KAT2A inh -4.0%[0.501 µM], TDP1 cell noCPT 15.8µM*, PLK1 PBD block -4.5% and VDR inh 5.5%.
For Cc1ccc(C(=O)N/C(=C/c2ccc(C(C)C)cc2)C(=O)NCCCN2CCOCC2)cc1 the results were TDP1 block 2.5%, DT40 TDP1 CPT -8.6%, KAT2A inh -1.4%, TDP1 cell noCPT -25.9%, PLK1 PBD block 4.1% and VDR inh -7.9%.
`CC1(Cc2cccc(F)c2)C(=O)Nc2ccc(-c3cccnc3)cc21` (stereo unspecified) gave DT40 TDP1 CPT 11.6µM*, TDP1 cell noCPT 10.3µM* and PLK1 PBD block -1.0%.
Screening COc1ccc(-c2noc(-c3ccccc3-c3ccccc3)n2)cc1OC returned TDP1 block 6.2%, DT40 TDP1 CPT inconclusive, KAT2A inh -7.8%, TDP1 cell noCPT 25.9µM*, PLK1 PBD block 4.0% and VDR inh 1.0%.
Cc1ccc(CNC(=O)COC(=O)C2CC2)cc1 was read as TDP1 block -0.1%[56.1 µM], DT40 TDP1 CPT -0.5%, KAT2A inh -1.1%, TDP1 cell noCPT 3.6%, PLK1 PBD block -3.7% and VDR inh 9.9%.
Screening CC1(C)OC(c2ccccc2)=C/C(=C/C=Nc2ccccc2)O1 returned TDP1 block 7.5%, DT40 TDP1 CPT 23.1µM*, KAT2A inh -4.8%, TDP1 cell noCPT inconclusive, PLK1 PBD block -2.8% and VDR inh 5.0%.
CC(C)c1cc(-c2cc(C(=O)Nc3ccccc3)on2)nc(NC2CCCC2)n1 was read as DT40 TDP1 CPT 25.9µM*, TDP1 cell noCPT inconclusive, PLK1 PBD block -16.6% and VDR inh -4.1%.
Screening FC(F)(F)c1cccc(CN2CCN(c3ncccn3)CC2)c1 returned DT40 TDP1 CPT -4.9%, TDP1 cell noCPT -9.2%, PLK1 PBD block 2.2% and VDR inh 13.4%.
For Cc1ccc(C)c(N2CCN(C(=O)CN3C(=O)COc4ccc(S(=O)(=O)N5CCOCC5)cc43)CC2)c1 the results were TDP1 block 9.0%, KAT2A inh 2.2% and VDR inh 3.7%.
